Hits are enriched below; roughly 2.3% of the tested compounds scored in any of these assays.
MCL1 BIM primary = disrupts human MCL1 binding to BIM-BH3 peptide. AID 2057. Q07820. actives 0.68% (n = 320,000). GST-MCL1 / FITC-Bim-BH3 fluorescence polarization. inhibition, % at 10.9 µM;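 active = inhibition above the mean inhibition of all tested compounds plus 3 SD, set per campaign, cut at about 40% in these data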;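 also: 0% = DMSO wells and 100% = unlabeled Bim-BH3 peptide control; higher means more loss of mP so more displacement of Bim peptide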
Target sequence (Q07820 whole entry, looked up): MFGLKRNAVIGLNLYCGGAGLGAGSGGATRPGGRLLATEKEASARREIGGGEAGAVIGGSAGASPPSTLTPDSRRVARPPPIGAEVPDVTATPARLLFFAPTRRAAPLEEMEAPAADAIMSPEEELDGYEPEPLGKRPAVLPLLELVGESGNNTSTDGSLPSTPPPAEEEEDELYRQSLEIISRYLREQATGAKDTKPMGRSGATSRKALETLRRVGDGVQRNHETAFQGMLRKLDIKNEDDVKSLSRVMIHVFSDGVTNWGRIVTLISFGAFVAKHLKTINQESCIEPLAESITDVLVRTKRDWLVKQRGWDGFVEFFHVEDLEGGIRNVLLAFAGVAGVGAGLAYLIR
Mcl1-Bid inh = disrupts binding of human Mcl-1 to Bid peptide; Q07820; TR-FRET Mcl-1/Bid-Dy647 peptide binding, 1536-well; inhibition, % at 21.7 µM; AID 1021; actives 0.97% (n = 220,000);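 active = compounds that cut the binding signal by more than half at the single screening dose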;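 also: His-tagged Mcl-1 with europium anti-His antibody binding Bid BH3 peptide; 0% = Mcl-1 plus peptide wells and 100% = peptide-only wells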
Bcl-xL primary = blocks human Bcl-xL binding to Bim BH3 peptide. Q07817. GST-Bcl-xL / FITC-Bim BH3 peptide fluorescence polarization. inhibition, % at 10.9 µM. actives 0.7% (n = 320,000);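 active = inhibition above the mean of all tested compounds plus 3 SD, cutoff set per campaign, cut at about 30% in these data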;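 also: 0% = DMSO wells and 100% = unlabeled Bim-BH3 peptide competitor; inhibitors lower millipolarization by displacing the labeled peptide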
GLD-1 RNA inh = GLD-1-TGE RNA interaction inhibition (C. elegans); Q17339; purified GLD-1 + fluorescein TGE RNA, fluorescence polarization; inhibition, % at 5.96 µM; actives 0.44% (n = 320,000);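 active = percent inhibition above a per-plate cutoff, the plate mean of test compounds plus 3 SD, cut at about 30% in these data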;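 also: 0% = DMSO wells with GLD-1 and probe and 100% = wells lacking GLD-1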
Bim-Mcl-1 = human Bim-Mcl-1 interaction inhibition | Bead-based flow cytometry, Bim peptide-Mcl-1 binding | AID 1009 | actives 0.1% (n = 190,000) | inhibition, % at 10 µM | Q07820; in the data active = inhibition above about 40%;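 also: 0% = no compound tracer wells and 100% = peptide blocker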
Mcl1 Noxa PPI = disrupts binding of human Mcl-1 to Noxa peptide. actives 1.5% (n = 220,000). inhibition, % at 21.7 µM. TR-FRET Mcl-1/Noxa peptide binding, 2 h;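 active = compounds that cut the protein-peptide binding signal by more than 50% relative to plate controls in a single-dose test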;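 also: His-tagged Mcl-1 with rhodamine Noxa BH3 peptide and terbium anti-His antibody; 0% = Mcl-1 plus Noxa peptide wells and 100% = peptide-only wells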
BCLXL inh confirm = Bcl-xL (human) inhibition, MCL1 counter-screen confirmation; shares compounds with MCL1 BIM primary; GST-Bcl-xL / FITC-Bim BH3 peptide FP binding; inhibition, % at 10.9 µM; actives 54% (n = 1,700);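 active = inhibition above a cutoff equal to the mean inhibition of all tested compounds plus 3 SD, cut at about 30% in these data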;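 also: 0% = DMSO wells and 100% = unlabeled Bim BH3 control peptide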
MCL1 BIM confirm = confirmation of human MCL1 and BIM-BH3 interaction inhibitors; AID 2168; GST-MCL1 / FITC-Bim-BH3 fluorescence polarization; shares compounds with MCL1 BIM primary; inhibition, % at 10.9 µM; actives 61% (n = 1,700);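 active = inhibition above the average of all tested compounds plus 3 SD, cut at about 40% in these data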;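 also: 0% = DMSO wells and 100% = unlabeled Bim-BH3 control peptide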
An asterisk follows results filed as active; · = no result given; + = active, no number.

SMILES | MCL1 BIM primary | Mcl1-Bid inh | Bcl-xL primary | GLD-1 RNA inh | Bim-Mcl-1 | Mcl1 Noxa PPI | BCLXL inh confirm | MCL1 BIM confirm
Cc1cc(Cl)ccc1OC(C)C(=O)Nc1ccc(C(=O)Nc2ccccc2C(=O)O)cc1 (stereo unspecified) | 8.5 | · | 0.7 | -7.0 | · | · | · | ·
O=C1c2ccccc2C(=O)N1CCCCc1cn(C[C@H]2CC[C@@H]([C@@H]3CC[C@H](Cn4cc(CCCCN5C(=O)c6ccccc6C5=O)nn4)O3)O2)nn1 | · | · | · | 2.5 | · | · | · | ·
Cc1nn(C)c(C)c1NC(=O)CCl | 4.0 | -13.2 | 8.3 | 1.7 | 3.0 | 28.5 | · | ·
CC(=O)c1ccc(NC(=O)c2ccc3nc(-c4ccco4)c(-c4ccco4)nc3c2)cc1 | 80.2* | 97.1* | 39.3* | 12.5 | 10.0 | 100.5* | 36.0* | 80.7*
CC(=O)Oc1cccc(/C=c2\sc3nc(-c4ccco4)nn3c2=O)c1 | 25.0 | -30.1 | 11.2 | -1.1 | -4.0 | 28.8 | · | ·
CCN=c1scc(C)n1/N=C/c1ccc(O)c(O)c1O | 51.7* | -28.3 | 14.8 | 5.3 | 7.0 | 60.2* | 33.1* | 57.4*
Cc1ccc(C)c(N2C(=N)S/C(=C\c3ccc(-c4ccccc4C(=O)O)o3)C2=O)c1 | 6.0 | -26.7 | 6.6 | -29.9 | 2.0 | 8.8 | · | ·
O=C(N=Nc1c(O)n(Cc2ccccc2)c2ccccc12)c1ccc(O)cc1 | 10.3 | 4.1 | 5.8 | -1.6 | -5.0 | -6.2 | · | ·
Cc1nc(SCC(=O)N2CCCCCC2)[nH]c(=O)c1C | -4.6 | · | -1.6 | -7.0 | · | · | · | ·
Oc1ccc(-c2nccc(-c3ccc(F)cc3)n2)cc1 | -0.4 | · | 3.8 | 1.3 | · | · | · | ·
N#CCN(CC#N)C(=O)C1c2ccccc2Oc2ccccc21 | + | · | + | + | · | · | 6.0 | 10.5
Cc1cccc(NC(=O)CNC(=O)c2cccs2)n1 | 7.8 | · | 4.2 | 6.2 | · | · | · | ·
O=c1c2c(nc3cc(-c4cccc(F)c4)[nH]n13)CCC2 | -3.5 | -25.3 | -2.8 | -4.2 | -1.0 | 14.7 | · | ·
O=C(CSc1nnc(SCc2ccccc2)s1)N/N=C/C=C\c1ccco1 | 42.8* | -58.7 | 0.9 | 0.8 | -2.0 | 53.7* | 31.4* | 59.2*
Cc1ccc(OCC(=O)N/N=C/C=C/c2ccco2)cc1 | 40.2* | -6.6 | 17.9 | 9.3 | -6.0 | 21.6 | 54.8* | 70.7*
O=C1C(Br)=Cc2cccc3cccc1c23 | 134.6* | -6.6 | 116.1* | 83.2* | · | 4.7 | 96.7* | 133.1*
O=C(Nc1ccc(N2CCOCC2)cc1)c1ccc2nc(-c3ccco3)c(-c3ccco3)nc2c1 | 4.1 | -11.7 | 0.2 | 4.2 | 1.0 | 32.6 | · | ·
CC(NC(=O)c1ccco1)C(=O)N1CCN(C(c2ccccc2)c2ccccc2)CC1 (stereo unspecified) | 3.7 | · | 3.6 | 2.6 | · | · | · | ·
C=CCN1C=CC(=O)CC1 | 131.3* | -95.1 | 164.1* | 87.3* | · | -8.3 | 5.2 | -2.2
C[C@]12C=CC(=O)C=C1CC[C@@H]1[C@@H]2[C@@H](O)C[C@@]2(C)[C@H]1CC[C@]2(O)C(=O)CO | -1.1 | · | 1.3 | 5.4 | · | · | · | ·
CN(Cc1ccccc1)C(=O)c1[nH]cnc1C(=O)Nc1cccc(Cl)c1 | 15.3 | · | 3.1 | 2.9 | · | · | · | ·
COc1ccccc1OCC(=O)N/N=C/C=C/c1ccc([N+](=O)[O-])o1 | 41.0* | -50.0 | 18.7 | -5.2 | -1.0 | 26.5 | 6.0 | 17.9
COc1ccc(C(=O)N/N=C/c2cc3ccccc3[nH]c2=S)cc1 | 44.4* | -106.8 | 17.4 | 10.9 | 27.0 | 44.3 | 6.9 | 28.2
COc1ccc(-c2onc3ccc(Br)cc23)cc1 | 131.8* | -19.5 | 112.6* | 97.1* | -1.0 | 9.5 | 111.3* | 133.9*
O=C(Cc1c(F)cccc1Cl)NNC(=O)c1cccs1 | · | · | · | 5.5 | · | · | · | ·
CCC(C)Sc1ccc(-c2nc3ccc(C)cn3c2NC2CCCCC2)cc1 (stereo unspecified) | 48.0* | · | 47.6* | 15.3 | · | · | 18.4 | 16.4
CC1CC(C)CN(C(=O)COC(=O)c2nn(C)c(=O)c3ccccc23)C1 (stereo unspecified) | -8.1 | · | 1.2 | 2.0 | · | · | · | ·

Compound activity as filed in PubChem BioAssay.
